# Bioassay records as filed in PubChem BioAssay.
# KCNQ2 pot: potentiators of rat KCNQ2 potassium channel; Potassium voltage-gated channel subfamily KQT member 2 (Rattus norvegicus), O88943; CHO-K1 KCNQ2, FluxOR thallium flux fluorescence; stronger effect = higher value; B-score at 10 µM; hit rate 0.54% among 310,000;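 active = fluorescence ratio B-score at least 3 SD of library B-scores, with initial fluorescence B-score within 3 of them, cut at about 5.3 in these data; same plate scores as AID 2156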;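 note: B-score of peak minus minimum over baseline fluorescence ratio after K+ and Tl+ stimulus; positive B-score means potentiation of KCNQ2 with more thallium influx and brighter signal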
# KCNQ2 block: rat KCNQ2 potassium channel inhibitors, primary screen, cell-based, CHO-K1, FluxOR thallium flux, B-score; B-score at 10 µM; 20 min; stronger effect = lower value; hit rate 1.1% among 310,000; AID 2156, 2009;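 active = fluorescence ratio B-score at most minus 3 library SDs, with starting brightness B-score within 2 library SDs, cut at about -5.5 in these data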
# Kir21 confirm: mouse Kir2.1 channel blockers, retest, confirmation, cell-based, FluxOR thallium flux, duplicate; shares compounds with KCNQ2 pot; Kir2.1-expressing cells, FluxOR thallium flux fluorescence; stronger effect = lower value; Tl flux remaining, % of negative control (stronger effect = lower value), % at 10 µM; hit rate 41% among 2,300;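 active = Primary-screen hit whose thallium flux fell at least 3 control SD below untreated wells in both duplicates, with normal baseline fluorescence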;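 note: 0% = blank wells without stimulus and 100% = stimulated no-compound controls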
# Target sequence (P35561 whole entry, looked up): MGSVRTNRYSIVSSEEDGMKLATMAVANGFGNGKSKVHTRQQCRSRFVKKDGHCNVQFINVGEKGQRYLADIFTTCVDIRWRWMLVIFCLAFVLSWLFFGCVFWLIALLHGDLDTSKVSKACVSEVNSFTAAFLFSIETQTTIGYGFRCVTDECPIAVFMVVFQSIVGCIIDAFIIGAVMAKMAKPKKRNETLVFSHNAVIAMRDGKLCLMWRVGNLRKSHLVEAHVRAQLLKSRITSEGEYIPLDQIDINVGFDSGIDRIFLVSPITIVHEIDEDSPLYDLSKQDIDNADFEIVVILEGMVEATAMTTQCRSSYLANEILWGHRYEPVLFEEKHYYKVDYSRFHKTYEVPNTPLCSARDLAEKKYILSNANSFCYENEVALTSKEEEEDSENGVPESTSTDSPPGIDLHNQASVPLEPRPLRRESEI
# HEK293 Tl flux: alters thallium flux in parental HEK293 cells, Kir2.1 counter-screen; FluxOR signal as % of negative control (100 = no effect), % at 10 µM; hit rate 19% among 2,300; FluxOR thallium flux fluorescence; 0% = unstimulated blank wells; AID 2105; shares compounds with KCNQ2 pot;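 active = dye signal at least 3 control SD above or below untreated wells in both duplicates, raw fluorescence within 3, either direction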;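 note: percent is based on the flux ratio of peak minus minimum fluorescence over baseline F0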
# CHO-K1 ctr: nonspecific thallium flux increase in parental CHO-K1, confirmation, counter-screen for KCNQ2 potentiator project, cell-based, FluxOR thallium flux, duplicate; shares compounds with KCNQ2 pot; parental CHO-K1 cells, FluxOR thallium flux fluorescence; zero = vehicle mean+3SD, 100% = vehicle-minus-blank window; activity increase over 3SD of controls, % at 10 µM; hit rate 43% among 1,200; AID 2282, 2010;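 active = signal rise of at least 3 SD above the untreated control mean, in both duplicate wells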;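 note: counter screen of KCNQ2 potentiator hits so any rise reflects channel-independent effects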
# KCNQ1 pot spec: human KCNQ1 channel potentiation off-target, confirmation, selectivity assay for KCNQ2 potentiator project, cell-based, CHO, FluxOR thallium flux; shares compounds with KCNQ2 pot; CHO KCNQ1 stable, FluxOR thallium flux fluorescence; beyond 3SD, as % of vehicle-control signal; activation over 3SD threshold, % at 10 µM; hit rate 28% among 1,200; AID 2283, 2010;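 active = fluorescence ratio rise of at least 3 SD of vehicle wells above their mean, in both replicate wells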;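 note: 0% = vehicle mean plus 3 SD and 100% = vehicle minus unstimulated blank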
# KCNQ2 pot conf: rat KCNQ2 channel potentiators, confirmation, cell-based, CHO, FluxOR thallium flux, duplicate; potentiation, less the hit threshold, % at 10 µM; shares compounds with KCNQ2 pot; CHO-KCNQ2 cells, FluxOR thallium flux fluorescence; hit rate 68% among 1,200; AID 2287, 2010;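 active = fluorescence ratio rising 3 SD or more over the vehicle control mean in both replicates, plus primary screen hit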;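 note: peak minus minimum thallium fluorescence divided by baseline after K/Tl stimulus; 0% = vehicle mean plus 3 SD and 100% = vehicle minus unstimulated blank difference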
# Kir21 spec: mouse Kir2.1 channel activation off-target, confirmation, selectivity assay for KCNQ2 potentiator project, cell-based, HEK293, FluxOR thallium flux; shares compounds with KCNQ2 pot; HEK293 Kir2.1, FluxOR thallium flux fluorescence; activity over 3SD threshold, % at 10 µM; hit rate 2% among 1,200; AID 2345, 2010;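 active = fluorescence ratio rise of at least 3 SD above the vehicle-control mean, seen in both replicates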;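 note: 0% = vehicle mean plus 3 SD and 100% = vehicle minus no-stimulus blank window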
# KCNQ2 W236L pot: potentiators of retigabine-insensitive KCNQ2 W236L, mechanism study for KCNQ2 potentiator project, cell-based, rat KCNQ2 W236L, CHO, automated patch clamp; shares compounds with KCNQ2 pot; automated patch clamp current; current increase over 3SD of negative controls (%), stronger effect = higher value, % at 25 µM; hit rate 10% among 940; AID 2558, 2010;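 active = current increase at least 3 SD of the untreated controls above them in both duplicate recordings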
# * hit, by the source's call; i = inactive; · = no result shown. Most compounds without a hit are left out; they make up all but 1.6% or so of the library.
SMILES,KCNQ2 pot,KCNQ2 block,Kir21 confirm,HEK293 Tl flux,others
CC1CN(C(=O)COC(=O)c2ccccc2O)CC(C)O1 (configuration not stated),1.44,i,·,·,
Cc1ccccc1NC(=O)C1CCN(C(=O)N2CCOc3ccccc32)CC1,0.64,i,·,·,
Nc1nc(CCOc2ccc(F)cc2)cs1,0.99,i,·,·,
O=[N+]([O-])c1ccc(O)c2cccnc12,1.01,i,·,·,
O=C(CSc1nnc(-c2cccs2)n1-c1cccc(Cl)c1)c1cccc2c1OCCO2,0.02,i,·,·,
Cc1nc(-c2ccccc2)sc1-c1nc(-c2ccncc2)ncc1S(=O)(=O)c1ccccc1,·,i,·,·,
O=C(O)COc1ccc(/C=N/NC(=O)c2cccc3ccccc23)cc1,·,i,·,·,
Cc1cccc(OCC(O)Cn2c(=N)n(CCN3CCCCC3)c3ccccc32)c1 (configuration not stated),·,i,·,·,
O=C1c2ccccc2NC(c2ccc(Br)s2)N1O (configuration not stated),7.79*,i,i,287.5%*,CHO-K1 ctr=1.4*;KCNQ1 pot spec=26.9*;KCNQ2 pot conf=21.7*;Kir21 spec=-37.6;KCNQ2 W236L pot=i
CCCCc1cc(=O)oc2cc(C)cc(OC(C)C(=O)NCc3cccnc3)c12 (configuration not stated),2.08,i,·,·,
CCCCc1cc(=O)oc2cc(OCC(=O)NC3CCN(Cc4ccccc4)CC3)ccc12,·,i,·,·,
COc1ccc(/C=C/c2cc(=O)c3cc(Cl)ccc3o2)cc1,·,i,i,i,
COc1ccc2ccccc2c1CNC(C)CCc1ccccc1 (configuration not stated),·,i,40.5%*,i,
Cc1ccc(C(C2=C(O)CC(C)(C)CC2=O)C2C(=O)CC(C)(C)CC2=O)o1 (configuration not stated),8.67*,i,·,·,CHO-K1 ctr=-16.7;KCNQ1 pot spec=53.9*;KCNQ2 pot conf=1.5*;Kir21 spec=-57.6;KCNQ2 W236L pot=45.6%*
COc1ccc(C(=O)NNC(=O)C(=O)Nc2ccc(C)cc2)cc1,27.8*,i,i,234.0%*,CHO-K1 ctr=5.7*;KCNQ1 pot spec=-5.9;KCNQ2 pot conf=7.6*;Kir21 spec=-28.8;KCNQ2 W236L pot=i
CCN(CC)CCn1c(=N)n(CC(O)COc2cccc(C)c2)c2ccccc21 (configuration not stated),·,i,56.0%*,i,
CN(C(=O)COC(=O)c1sc2ccccc2c1Cl)C1CCCCC1,·,i,·,·,
COc1ccc(C2CC(=O)c3cnc(NC(=O)c4cc(OC)cc(OC)c4)nc3C2)cc1 (configuration not stated),0.43,i,·,·,
OC(CNCc1ccccc1)(c1ccc(F)cc1)c1ccc(F)cc1,·,i,38.5%*,i,
Cn1cc(SCC(=O)N2CCCc3ccccc32)c2ccccc21,·,i,51.5%*,i,
CCOC(=O)CNC(=O)CN1CCC(c2nc3ccccc3[nH]2)CC1,·,i,·,·,
Cn1c2ccccc2c2cc(/C=N/NC(=O)c3cc(O)cc(O)c3)ccc21,·,i,·,·,
Cc1[nH][nH]c(=O)c1C(c1ccc(-c2cccc(Cl)c2)o1)c1c(C)[nH][nH]c1=O,-5.87,-5.87*,i,i,
COc1ccsc1NC(=O)OCc1ccc(Cl)cc1,·,i,·,·,
CC(C)(O)P(=O)(O)CCc1ccccc1,·,i,·,·,
SMILES,KCNQ2 pot,KCNQ2 block,Kir21 confirm,HEK293 Tl flux,others
O=C(O)c1ccccc1Nc1cc(Cl)c2nonc2c1[N+](=O)[O-],0.04,i,·,·,
CCn1cc(CCC(=O)NCCc2ccccc2)c2ccccc21,·,i,·,·,
O=C(Nc1ccccc1F)Nc1cc(S(=O)(=O)N2CCOCC2)ccc1N1CCCC1,0.12,i,·,·,
CC(OC(=O)c1nn(C)c(=O)c2ccccc12)C(=O)Nc1ccc(S(N)(=O)=O)cc1 (configuration not stated),1.8,i,·,·,
O=C(N/N=C/c1cccc(Oc2ccccc2)c1)c1cccc(O)c1,·,i,74.0%*,i,
COc1ccc2[nH]c3c(=O)n(CCCC(=O)NC4CCCCC4C)c(=S)[nH]c3c2c1 (configuration not stated),1.48,i,·,·,
CCCCC(=O)Nc1ccccc1Oc1ccccc1,8.98*,i,·,·,CHO-K1 ctr=-9.5;KCNQ1 pot spec=-16.7;KCNQ2 pot conf=18.6*;Kir21 spec=-81.0;KCNQ2 W236L pot=i
COc1ccc(N2CCN(c3ncnc4scc(-c5ccc(C)cc5)c34)CC2)cc1,3.47,i,·,·,
CC(C)(C)c1ccc(OCC(=O)NNC(=S)NC(=O)c2ccco2)c(Br)c1,·,i,·,·,
COc1ccc(CCN2CCCn3c2nc2c3c(=O)n(CC(N)=O)c(=O)n2C)cc1OC,0.62,i,·,·,
O=C(Nc1ccccc1)Nc1ncc([N+](=O)[O-])s1,7.81*,i,i,i,CHO-K1 ctr=-22.6;KCNQ1 pot spec=90.2*;KCNQ2 pot conf=15.2*;Kir21 spec=-67.0;KCNQ2 W236L pot=i
O=C(c1ccc(Cl)cc1)C1CCN(Cc2ccccc2)CC1,·,i,20.5%*,i,
CCc1ccc(S(=O)(=O)/N=C2\C=C(Nc3ccc(C(=O)O)cc3)C(=O)c3ccccc32)cc1,3.14,i,·,·,
CCN(CC(=O)Nc1ccccc1Br)C1CCCCC1,·,i,·,·,
Cc1ccc(C(=O)Nc2ccc(Br)cc2)cc1S(=O)(=O)Nc1ccccn1,·,i,·,·,
N#Cc1nc(Cc2cccc3ccccc23)oc1NCCCn1ccnc1,0.19,i,·,·,
CN1CCN(C(=O)CN(C)S(=O)(=O)c2cc(Cl)ccc2Cl)CC1,·,i,·,·,
CCOc1ccccc1C(=O)OCC(=O)Nc1nnc(-c2ccccc2)o1,5.47*,i,i,145.0%*,CHO-K1 ctr=23.3*;KCNQ1 pot spec=-5.5;KCNQ2 pot conf=13.9*;Kir21 spec=-17.0;KCNQ2 W236L pot=i
COC(=O)c1cn(C(=O)c2cc(C)cc(C)c2)c2ccccc12,1.25,i,·,·,
CCC1(c2ccc(Cl)cc2)NC(=S)N(c2ccc(C)c(C)c2)N1 (configuration not stated),28.7*,i,i,537.0%*,CHO-K1 ctr=21.0*;KCNQ1 pot spec=-10.0;KCNQ2 pot conf=67.5*;Kir21 spec=-3.1
Fc1ccc(Nc2ccc3ccccc3n2)c(F)c1,·,i,·,·,
Cc1cc2c(ncn2C(C)C)c(NS(=O)(=O)c2ccc(F)cc2)c1C,5.28*,i,i,i,CHO-K1 ctr=-14.9;KCNQ1 pot spec=9.7*;KCNQ2 pot conf=4.3*;Kir21 spec=-40.9;KCNQ2 W236L pot=i
